Laboratory results from publication PMC5540273 (PLoS ONE, 2017).

Key:
Settings in all cases: concentration: 1 μM, replicates: in singlicate; n = 1
CSF1R = test system: CSF1R
CSK = test system: CSK
CSNK1A1L = test system: CSNK1A1L
CSNK1A1 = test system: CSNK1A1
CSNK1D = test system: CSNK1D
CSNK1E = test system: CSNK1E
CSNK1G1 = test system: CSNK1G1
CSNK1G2 = test system: CSNK1G2
CSNK1G3 = test system: CSNK1G3
CSNK2A1 = test system: CSNK2A1
CSNK2A2 = test system: CSNK2A2
CTK = test system: T1, CTK
T1 construct: gene MATK

DAPK1 = test system: DAPK1
DAPK2 = test system: DAPK2
DAPK3 = test system: DAPK3
DCAMKL1 = test system: T2, DCAMKL1
T2 construct: gene DCLK1

DCAMKL2 = test system: T3, DCAMKL2
T3 construct: gene DCLK2

DCAMKL3 = test system: T4, DCAMKL3
T4 construct: gene DCLK3

DDR1 = test system: DDR1
DDR2 = test system: DDR2
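Also: KINOMEscan kinase panel screen.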

| SMILES | %Inh (CSF1R) | %Inh (CSK) | %Inh (CSNK1A1L) | %Inh (CSNK1A1) | %Inh (CSNK1D) | %Inh (CSNK1E) | %Inh (CSNK1G1) | %Inh (CSNK1G2) | %Inh (CSNK1G3) | %Inh (CSNK2A1) | %Inh (CSNK2A2) | %Inh (CTK) | %Inh (DAPK1) | %Inh (DAPK2) | %Inh (DAPK3) | %Inh (DCAMKL1) | %Inh (DCAMKL2) | %Inh (DCAMKL3) | %Inh (DDR1) | %Inh (DDR2) |
| --- | --- | --- | --- | --- | --- | --- | --- | --- | --- | --- | --- | --- | --- | --- | --- | --- | --- | --- | --- | --- |
| COc1cc(Nc2nccc(N3CCC(NC(=O)C(C)c4ccc(Cl)cc4)C3)n2)cc(OC)c1OC (stereo not shown) [GSK1379757] | 4% | 0% | 0% | 0% | 0% | 18% | 0% | 0% | 25% | 1% | 0% | 0% | 0% | 0% | 0% | 11% | 0% | 0% | 0% | 6% |
| Cc1ccccc1COc1cc(-n2cnc3cc(Cl)ccc32)sc1C(N)=O [GW813349] | 0% | 0% | 0% | 24% | 1% | 2% | 0% | 7% | 8% | 5% | 54% | 0% | 0% | 0% | 0% | 0% | 2% | 10% | 0% | 1% |
| CN1C(=O)C(Nc2ccccc2)=C(c2ccccc2)C1=O [SB-300079] | 16% | 0% | 0% | 0% | 0% | 0% | 0% | 0% | 0% | 0% | 0% | 28% | 0% | 0% | 0% | 22% | 0% | 0% | 0% | 37% |
| Cl.c1ccc(Cn2cnc3cc(Nc4ncnc5ccccc45)ccc32)cc1 [GW272142] | 4% | 64% | 11% | 0% | 16% | 42% | 1% | 1% | 27% | 0% | 0% | 0% | 0% | 0% | 22% | 4% | 20% | 0% | 5% | 14% |
| Cc1cc(Nc2nc(-c3cccc(C)n3)nc3ccccc23)ccn1 [GW872411] | 0% | 0% | 0% | 0% | 35% | 31% | 3% | 0% | 0% | 0% | 5% | 18% | 0% | 0% | 1% | 26% | 0% | 0% | 0% | 0% |
| O=C(NCc1cccs1)c1cc(C(=O)c2c(Cl)cccc2Cl)c[nH]1 [GW823670] | 13% | 0% | 0% | 0% | 0% | 0% | 0% | 0% | 0% | 0% | 0% | 0% | 0% | 8% | 22% | 14% | 18% | 2% | 26% | 0% |
| Nc1ncnc2c1ncn2-c1cccc2ccccc12 [SKF-97184] | 3% | 0% | 0% | 0% | 0% | 11% | 0% | 0% | 0% | 0% | 0% | 0% | 0% | 0% | 0% | 0% | 13% | 15% | 0% | 59% |
| COc1cccc(C2=C(Nc3cccc(C(=O)O)c3)C(=O)NC2=O)c1 [SB-390770] | 0% | 0% | 12% | 0% | 0% | 2% | 2% | 0% | 7% | 7% | 19% | 0% | 6% | 0% | 0% | 12% | 0% | 13% | 0% | 6% |
| O=C1NC(=O)C(c2ccccc2)=C1Nc1cccc(O)c1 [SB-390534] | 10% | 0% | 8% | 19% | 0% | 16% | 0% | 0% | 8% | 0% | 0% | 4% | 0% | 0% | 0% | 6% | 0% | 0% | 0% | 0% |
| Cc1c(Cn2c(C)nn3c(=O)cc(N4CCO[C@H](C)C4)nc23)cccc1C(F)(F)F [GSK2373690] | 51% | 0% | 2% | 23% | 25% | 20% | 67% | 0% | 21% | 0% | 0% | 0% | 0% | 0% | 8% | 0% | 17% | 11% | 15% | 2% |
| Cn1c(=O)c(F)c(Nc2ccc(I)cc2F)c2c(=O)n(OC[C@H](O)CO)cnc21 | 21% | 20% | 0% | 36% | 12% | 25% | 11% | 20% | 4% | 0% | 0% | 0% | 0% | 0% | 13% | 13% | 20% | 20% | 0% | 25% |
